Only a selection was taken, and hits are over-represented in it overall.
LmPK inhibitor: LmPK (Leishmania mexicana) enzyme inhibition; Q27686; purified LmPK, Kinase-Glo ATP luminescence, 1 h; hit rate 0.37% among 290,000; AID 1721; Potency, µM (highest dose often 57.5 µM), inactives show at the top dose activity change, negative = inhibition, most hits filed as inhibitors; further: potency means the concentration at half of the fitted maximal effect; on the % scale 0 is the no-effect control and ±100 the full control effect
Target sequence (Q27686 whole entry, looked up): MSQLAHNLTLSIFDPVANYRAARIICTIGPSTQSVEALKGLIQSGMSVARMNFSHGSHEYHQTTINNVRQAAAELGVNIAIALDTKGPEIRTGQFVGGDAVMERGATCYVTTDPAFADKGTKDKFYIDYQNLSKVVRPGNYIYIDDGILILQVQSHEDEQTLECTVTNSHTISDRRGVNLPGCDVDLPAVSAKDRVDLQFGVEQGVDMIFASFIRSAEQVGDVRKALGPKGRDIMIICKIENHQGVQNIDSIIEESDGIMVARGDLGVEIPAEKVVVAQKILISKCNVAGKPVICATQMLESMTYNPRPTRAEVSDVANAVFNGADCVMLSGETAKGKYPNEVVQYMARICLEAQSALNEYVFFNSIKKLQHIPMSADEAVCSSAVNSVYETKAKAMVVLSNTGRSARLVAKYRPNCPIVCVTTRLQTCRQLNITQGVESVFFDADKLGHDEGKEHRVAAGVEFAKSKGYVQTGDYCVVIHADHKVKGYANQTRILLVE
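Kinase-Glo luminescence read after 1 h RT reaction of 0.1 nM LmPK with 0.5 mM PEP and 0.1 mM ADP. Activity scaled between uninhibited and enzyme-free controls.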
Shiga inhibitor: blocks Shiga toxin action in Vero cells; hit rate 9.2% among 290,000; Vero cells, Shiga toxin protein synthesis inhibition reporter; inhibition, % at 38.7 µM; in the data active means inhibition mostly above about 28%, no sharp cut-off; inactive means mostly below about 43%; further: 0% is about no effect
FBPA Giardia inh: blocks Giardia fructose-bisphosphate aldolase activity; hit rate 0.71% among 290,000; purified Giardia FBPA; A8B2U2; Potency, µM (top dose mostly 59.6 µM), inactives show top-dose activity, negative = inhibition, hits mostly inhibitors; further: potency means the concentration at half of the fitted maximal effect; on the % scale 0 is the no-effect control and ±100 the full control effect; nearly all actives have a fitted effect of over 55% in size
Target sequence (A8B2U2 whole entry, looked up): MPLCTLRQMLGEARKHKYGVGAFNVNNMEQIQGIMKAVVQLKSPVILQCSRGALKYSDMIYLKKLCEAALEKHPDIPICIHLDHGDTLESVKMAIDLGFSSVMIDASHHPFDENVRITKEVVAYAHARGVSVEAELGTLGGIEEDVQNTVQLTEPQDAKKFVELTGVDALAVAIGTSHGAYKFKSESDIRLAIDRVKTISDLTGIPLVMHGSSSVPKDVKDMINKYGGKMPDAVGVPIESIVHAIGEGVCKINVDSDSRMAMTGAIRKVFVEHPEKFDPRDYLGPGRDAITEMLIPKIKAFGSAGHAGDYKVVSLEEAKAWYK
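Giardia FBPA (40 nM reagent) was preincubated 10 min at RT with compound (up to 57.5 uM final), then substrate plus GAPDH/TPI/NAD/arsenate coupling system with diaphorase/resazurin was added; resorufin fluorescence (525/598 nm) was read after 20 min.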
Tb PYK inh: inhibitors of Trypanosoma brucei pyruvate kinase | Q57TT1 | TbPYK enzyme, Kinase-Glo Plus ATP luminescence, 45 min | Potency, µM (titrated, usually from 76.8 µM), for inactives: top-dose activity, negative = inhibition, hits mostly inhibitors | hit rate 0.12% among 410,000 | AID 624173; further: potency means the concentration at half of the fitted maximal effect; on the % scale 0 is the no-effect control and ±100 the full control effect; nearly all actives have a fitted effect of over 50% in size
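Luminescence from Kinase-Glo Plus, added after a 45-minute room-temperature reaction, served as the end-point read-out. The enzyme and substrate were preincubated with compound before ADP (130 uM final) initiated turnover. Concentration-effect curves came from normalized qHTS data.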
Sm TGR inh: S. mansoni TGR enzyme inhibition; Q962Y6; AID 485364; purified TGR, DTNB reduction, TNB absorbance 405 nm; Potency, µM (doses to about 114 µM), for the others: at the top dose activity change, negative = inhibition, usual class: inhibitors; hit rate 3% among 360,000; further: potency means the concentration at half of the fitted maximal effect; on the % scale 0 is the no-effect control and ±100 the full control effect; nearly all actives have a fitted effect of over 60% in size
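First, TGR (20 nM dispensed) and NADPH were mixed with compound. Second, a 15 min room-temperature incubation followed. Third, further NADPH and then DTNB were added to start the reaction. Finally, TNB absorbance was monitored kinetically.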
Cycloheximide cs: affects cycloheximide protein synthesis inhibition readout, counter-screen; cell reporter, cycloheximide protein synthesis inhibition counterscreen; max response, %; hit rate 12% among 300,000; AID 2314; in the data active means max response mostly above about 13%, no sharp cut-off; inactive means mostly below about 14%; further: read at 38.3 µM for the half of the compounds with a filed dose; 0% is about no effect
* = called active by the depositor; i = inactive; ? = inconclusive; / = no result given; [ ] = dose if it differs, or a comment. Unless noted, the call rests on the fitted dose curve; in most records, active means well fitted curve in the direction sought with a large enough effect; inconclusive means small, poorly fitted or top-dose-only effect, or another doubt; inactive means no such curve, though single readings can be large; an effect the other way counts as inactive or inconclusive.

SMILES | LmPK inhibitor | Shiga inhibitor | FBPA Giardia inh | Tb PYK inh | Sm TGR inh | Cycloheximide cs
Cc1ccc2c(CC(=O)NCc3ccco3)coc2c1C | 3.6% | 33.2* | -10.8% | -1.5% | 14.7% | 22.9*
COc1ccc([C@]23Cc4cc(OC)c(OC)cc4C(O2)c2c(c4ccccc4oc2=O)O3)cc1 | 15.4%[11.5 µM] | i | -5.0%[12.9 µM] | / | 3.98µM* | -2.8
Cc1nonc1C(=O)N/N=C/c1ccc([N+](=O)[O-])o1 | -10.4% | 88.4* | ? | -0.8% | 44.7µM* | 45.9*
CNc1ccc(-c2nc3ccccc3s2)cc1 | / | -8.4 | -17.3% | / | / | -17.6
CCCc1ccc(-c2ccc(C(=O)O)cc2)nc1 | ? | 64.9* | ? | -8.3% | 0.4% | 26.3*
Cc1ccc(S(=O)(=O)Oc2ccccc2/C=N/O)cc1 | 3.6% | 2.7 | -12.2% | 4.5% | -8.5% | -1.4
CCc1ccccc1NC(=O)NC(CC)Cn1nnc2ccccc2c1=O (centres undefined) | / | / | / | -3.6% | 0.9% | /
CCOC(=O)[C@H]1[C@H]2COc3ccc(OC)cc3[C@@H]2N2C(=O)CN(Cc3ccc(C)cc3)C(=O)[C@@]12C | / | / | / | -4.7% | -18.5% | /
CCc1cc2c(=O)[nH]c(CC(N)=O)nc2s1 | 1.1% | 13.9 | -1.0% | -4.5% | / | -1.1
CCc1ccccc1OCC(=O)Nc1ccc(S(N)(=O)=O)cc1 | -1.5% | 23.4 | 0.7% | 1.2% | 8.9% | 0.7
CCc1ccc(OCC(=O)NC(=S)Nc2cccc(CO)c2)c(Br)c1 | 3.3% | 41.1 | -11.3% | -1.8% | -18.4% | 22.4*
CC(NC(=O)Cn1c(=O)oc2cc(S(=O)(=O)NCc3ccccc3)ccc21)c1ccccc1 (centres undefined) | / | / | / | 3.2% | 0.3% | /
CC(C)(C)c1cc(=O)n(-c2ccccc2)[nH]1 | -1.3% | 27.6 | 0.629µM* | 3.5% | -17.4% | 18.0
Cc1nc2ncccn2c1-c1csc(NCc2ccco2)n1 | 4.4% | 8.9 | ? | -10.5% | -14.2% | 11.3
CCC(=O)Nc1ccccc1C(=O)OCc1ccc(C(=O)c2ccccc2)cc1 | -1.6% | 15.0 | -1.6% | 1.8% | 16.1% | 25.3*
COc1ccc(N2CC(NC(=O)Cc3cccs3)CC2=O)cc1 (centres undefined) | / | / | / | -5.6% | 0.6% | /
CC(C)Cn1c(/C=C/c2ccco2)nc2ccccc21 | -3.2% | 33.3 | -22.3% | -18.6% | 7.94µM* | 19.1*
Cn1c(-c2ccc3c(c2)OCO3)cnc1NCc1cccc(O)c1 | -1.0% | 43.8* | ? | 0.8% | -5.7% | 25.4*
O=C(CN1CCN(Cc2ccccc2)CC1)N/N=C\C=C/c1ccco1 | -6.6% | -7.2 | -7.7% | 3.9% | ? | -0.5
CC(=O)Nc1ccc(OC/C=C(\C)Cl)cc1 | -0.7% | 30.5 | 4.3% | -5.4% | -19.9% | 16.5*
O=C(NCC12CC3CC(CC(C3)C1)C2)c1nn2cccnc2c1Cl | 7.4% | -6.6 | 12.0% | -0.8% | -3.3% | -1.4
Cc1nn(-c2ccccc2)c(C)c1-c1ccccc1O | 0.3% | 39.0 | -6.5% | -5.1% | 11.1% | 10.9
CC(=O)c1ccc(S(=O)(=O)N(C)C(C)CCc2ccco2)cc1 (centres undefined) | 4.6% | -10.4 | 9.2% | -10.7% | 39.8µM* | -2.9
CSc1nc2ccc(NC(=O)c3ccco3)cc2s1 | -12.0% | 56.6* | -2.6% | -3.7% | 7.8% | 35.5*
N/C(=N\OC(=O)c1cc(Cl)ccc1Cl)c1cccnc1 | 0.1% | 56.4 | 6.4% | 0.2% | 1.8% | 33.9*
SMILES | LmPK inhibitor | Shiga inhibitor | FBPA Giardia inh | Tb PYK inh | Sm TGR inh | Cycloheximide cs
NNC(=O)c1ccc(CSc2nc3ccccc3s2)cc1 | 0.4% | 54.4* | -4.2% | -1.5% | -10.7% | 14.1
COc1cccc(NC(=O)CCC(=O)Nc2cccc(OC)c2)c1 | 5.3% | 18.6 | 11.1% | -7.2% | -16.5% | -1.8
CCn1c(C)cc(C)c(C#N)c1=O | 4.7% | -8.8 | 0.5% | -21.5% | 18.2% | -3.1
CC(=O)Nc1cccc(C2=CC(c3ccco3)n3ncnc3N2)c1 (centres undefined) | 2.8% | 1.6 | -12.4% | / | 12.6µM* | 7.0
O=C(NC1CCS(=O)(=O)C1)c1ccccc1Cl (centres undefined) | / | / | / | 0.4% | / | /
CCCN1CCC(=O)N(CCSc2ccccc2)CC1 | 0.7% | 44.4* | -4.3% | -13.4% | 4.9% | 40.3*
COC(=O)c1ccc(COc2ccc(C=O)cc2)o1 | 0.5% | 12.2 | -4.6% | -1.0% | 4.0% | 7.6
COc1ccc(NC(=O)c2oc3ccccc3c2NC(=O)c2cccc(F)c2)c(OC)c1 | / | / | / | -5.7% | 6.1% | /
COc1ccc2c(c1)c(C(O)CN1CCN(Cc3ccc4c(c3)OCO4)CC1)c(C)n2C (centres undefined) | -0.9% | -9.3 | -25.6% | -14.4% | 25.1µM* | 8.3
O=C(c1ccc(Cl)cc1)[C@@H]1[C@@H]2C(=O)N(c3ccc(Cl)cc3)C(=O)[C@@H]2C2c3ccccc3C=NN21 (some centres undefined) | 0.2% | -13.1 | -3.8% | -0.9% | 0.6% | -1.8
O=C(CCCl)N1CCN(c2nc(-c3ccccc3)cs2)CC1 | -4.2% | 68.7* | -22.5% | 3.9% | -23.7% | 32.7*
COc1ccccc1NC(=O)C(=O)N/N=C/c1cccs1 | -22.9% | 99.0* | 8.1% | -8.0% | -0.3% | 38.4*
Cc1cc(C)c(S(=O)(=O)N/N=C/c2ccc([N+](=O)[O-])o2)c(C)c1 | 3.7% | -6.9 | ? | -16.3% | 7.08µM* | -0.8
CC1CC(=O)c2cnc(Nc3cccc(C(F)(F)F)c3)nc2C1 (centres undefined) | 5.3% | 63.5 | -9.8% | 5.6% | 9.6% | 17.5
COc1ccc(CNCCc2ccc([N+](=O)[O-])cc2)c(OC)c1OC | 7.3% | / | -27.4% | 17.9% | ? | 1.0
CCOc1c(C(N)=O)cc([N+](=O)[O-])cc1[N+](=O)[O-] | -0.1% | -6.4 | -1.3% | -2.6% | -0.5% | -1.9
COc1cccc(N2CCN(S(=O)(=O)c3cc(-c4cc(C)no4)ccc3C)CC2)c1 | / | / | / | 2.2% | 14.6% | /
Oc1ccc(-c2csc(Nc3ccccn3)n2)cc1O | ? | 100.5* | -16.6% | -8.1% | ? | 42.9*
CCc1nn2c(=O)cc(COC(=O)c3ccc(NC(=O)CCc4ccccc4)cc3)nc2s1 | / | / | / | 0.3% | -1.3% | /
CCC(=O)Nc1nc(C)c(-c2csc(Nc3ccccn3)n2)s1 | 0.0% | 103.1* | -14.1% | 0.4% | -0.9% | 33.2*
c1ccc(CNc2nc(-c3cccnc3)cs2)cc1 | 0.2% | 48.0 | -15.8% | 0.7% | / | 34.1*
Cc1cc(C(=O)CSc2nnc(N)s2)c(C)n1Cc1cccs1 | -24.0% | 83.0* | -5.3% | -1.6% | -20.7% | 57.4*
O=C(CCn1cccn1)Nc1ccc(-c2ccno2)cc1 | -2.6% | 34.1* | 4.7% | -1.7% | -9.8% | 33.1*
Cc1ccc(-c2nnc(SCc3ccccc3C#N)o2)cc1 | / | / | / | -3.0% | 0.7% | /
CC1CCC(NC(=O)CN2C(=O)NC3(CCCCC3C)C2=O)CC1 (centres undefined) | / | / | / | -0.3% | -10.0% | /
O=C(O)c1ccccc1NC(=O)C1CCCO1 (centres undefined) | -0.4% | -29.4 | -4.9% | 1.8% | 4.7% | 23.2
